Measured values as given in the supplement of paper PMC12645437, “Orthogonal IMiD-Degron Pairs Induce Selective Protein Degradation in Cells” (ACS Chemical Biology, 2025).
Over roughly 8,300 sequences, “log2 fold change of degron read counts, EGFP-low vs EGFP+ sorted cells (limma voom), compound-induced degradation” has its median near -1.1; the highest 2% begin near 3.2. The sample holds the highest values, similar sequences and a random draw of the others, so the mix is not that of the screen.

T1: CRBN, Q96SW2
T1 chain: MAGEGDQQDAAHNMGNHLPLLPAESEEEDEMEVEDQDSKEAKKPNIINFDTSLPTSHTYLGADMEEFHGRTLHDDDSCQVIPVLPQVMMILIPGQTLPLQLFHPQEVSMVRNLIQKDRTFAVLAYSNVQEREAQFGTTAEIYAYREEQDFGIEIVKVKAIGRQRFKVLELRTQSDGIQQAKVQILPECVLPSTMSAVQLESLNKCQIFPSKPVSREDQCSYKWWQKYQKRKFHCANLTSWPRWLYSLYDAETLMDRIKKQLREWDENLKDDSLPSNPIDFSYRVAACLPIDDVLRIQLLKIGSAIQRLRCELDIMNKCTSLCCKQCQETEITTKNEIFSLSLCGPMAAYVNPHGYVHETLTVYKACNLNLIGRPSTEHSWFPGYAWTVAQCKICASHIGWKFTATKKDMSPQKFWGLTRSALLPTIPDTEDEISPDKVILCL


Target: T1, CRBN, Q96SW2
Assay: log2 fold change of degron read counts, EGFP-low vs EGFP+ sorted cells (limma voom), compound-induced degradation; higher = more compound-induced degradation of the degron-EGFP fusion; degrons are variants of IKZF1/3 zinc finger 2; compound dose not given here
Settings: Jurkat, 18 h
[1] = compound: compound 19 (5-tert-butyl-thalidomide)
[2] = compound: compound 22 (5-morpholino-thalidomide)
[3] = compound: compound 33 (diphenyl IMiD analogue)
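Further: pooled lentiviral library of zinc finger degron-EGFP fusions in mCherry-positive Jurkat cells, FACS-sorted after compound exposure, with degron abundance counted by next-generation sequencing.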

Sequence	log2 fold change of degron read counts [1]	log2 fold change of degron read counts [2]	log2 fold change of degron read counts [3]	log2 fold change of degron read counts (compound: thalidomide)
LLCEICGFNCTQKGNLLRHIKL [46L_47L_49E_50I_52G_53F_54N_55C_67L_, Q9UKT9]	-1.18	-1.96	-1.11	-0.267
FYCEICGRPFTQKGNLLRHIKL [46F_47Y_49E_50I_52G_53R_54P_55F_67L_, Q9UKT9]	3.04	1.62	1.39	0.0233
FACNQCGHHFTQKGNLLRHIKL [46F_47A_49N_50Q_52G_53H_54H_55F_67L_, Q9UKT9]	-2.3	-2.72	-2.62	-2.01
FDCNQCGASFTQKGNLLRHIKL [46F_47D_49N_50Q_52G_53A_54S_55F_67L_, Q9UKT9]	-2.01	-2.73	-2.35	-2.1
FYCPICGHYFTQKGNLLRHIKL [46F_47Y_49P_50I_52G_53H_54Y_55F_67L_, Q9UKT9]	-0.992	-1.44	-0.727	-1.13
FWCPICGAFFTQKGNLLRHIKL [46F_47W_49P_50I_52G_53A_54F_55F_67L_, Q9UKT9]	2.39	3	1.83	0.77
LKCNQCGFQCTQKGNLLRHIKL [46L_47K_49N_50Q_52G_53F_54Q_55C_67L_, Q9UKT9]	-2.34	-2.76	-2.86	-2.48
FKCDQCGAEFTQKGNLLRHIKL [46F_47K_49D_50Q_52G_53A_54E_55F_67L_, Q9UKT9]	-2.81	-1.6	-3.49	-3
FLCEVCGATFTQKGNLLRHIKL [46F_47L_49E_50V_52G_53A_54T_55F_67L_, Q9UKT9]	-1.71	-1.32	0.752	1.34
FFCEVCGATFTQKGNLLRHIKL [46F_47F_49E_50V_52G_53A_54T_55F_67L_, Q9UKT9]	2.72	3.74	1.9	1.47
FVCEVCGATFTQKGNLLRHIKL [46F_47V_49E_50V_52G_53A_54T_55F_67L_, Q9UKT9]	-0.246	1.36	1.98	2.24
FLCPICGRGFTQKGNLLRHIKL [46F_47L_49P_50I_52G_53R_54G_55F_67L_, Q9UKT9]	-1.58	-1.94	-0.785	-0.724
FCCPICGAHFTQKGNLLRHIKL [46F_47C_49P_50I_52G_53A_54H_55F_67L_, Q9UKT9]	1.94	0.949	1.85	1.24
FQCPICGAHFTQKGNLLRHIKL [46F_47Q_49P_50I_52G_53A_54H_55F_67L_, Q9UKT9]	0.0422	1.5	1.32	3.32
FYCPICGAHFTQKGNLLRHIKL [46F_47Y_49P_50I_52G_53A_54H_55F_67L_, Q9UKT9]	3.12	3.56	2.1	0.702
FACPICGAHFTQKGNLLRHIKL [46F_47A_49P_50I_52G_53A_54H_55F_67L_, Q9UKT9]	3.08	1	0.948	0.563
FVCPICGAHFTQKGNLLRHIKL [46F_47V_49P_50I_52G_53A_54H_55F_67L_, Q9UKT9]	-0.217	2.12	1.37	2.41
FGCPICGAHFTQKGNLLRHIKL [46F_47G_49P_50I_52G_53A_54H_55F_67L_, Q9UKT9]	2.89	1.31	1.51	0.333
FFCPICGAHFTQKGNLLRHIKL [46F_47F_49P_50I_52G_53A_54H_55F_67L_, Q9UKT9]	2.66	2.83	1.81	0.615
FWCPICGAHFTQKGNLLRHIKL [46F_47W_49P_50I_52G_53A_54H_55F_67L_, Q9UKT9]	2.66	3.51	1.81	0.881
FSCPICGAHFTQKGNLLRHIKL [46F_47S_49P_50I_52G_53A_54H_55F_67L_, Q9UKT9]	2.35	1.14	1.5	1.13
